Results on 31 compounds are retold here after ChEMBL document CHEMBL1157539, “Thousands of chemical starting points for antimalarial lead identification” (Nature, 2010).

Holding throughout (type): functional
In experiment [1] the test system is Plasmodium falciparum. Briefly: GSK_TCMDC: Inhibition of Plasmodium falciparum 3D7 in whole red blood cells, using parasite LDH activity as an index of growth. Test compounds present at 2uM.
Experiment [2] deals with Plasmodium falciparum. Briefly: GSK_TCMDC: Inhibition of Plasmodium falciparum Dd2 in whole red blood cells, using parasite LDH activity as an index of growth. Test compounds present at 2uM.
A further experiment has as its system HepG2. Briefly: GSK_TCMDC: Percent inhibition of human HepG2 cell line. Test compounds present at 10uM.

`Br.CCCN(CCCCCCNCCc1ccc(Cl)cc1)CCc1ccc(O)c(O)c1`: the Inhibition (as a rule, the percentage by which the read-out fell short of the control) with Plasmodium falciparum [1] was 91%; in the experiment with Plasmodium falciparum [2] it was 11%; in the experiment on HepG2 it was 26%.

As to `Cl.N=C(N)c1cc(Cl)cc(NC(=O)Nc2cc(Cl)cc(C(=N)N)c2)c1`, the Inhibition in the experiment with Plasmodium falciparum [1] worked out at 92%; in the experiment with Plasmodium falciparum [2], 92%; with HepG2, 4%.

With `CC(C)(CNC(=O)[C@@H]1CCCN(CCOc2ccc(Cl)cc2)C1)c1nc(-c2ccc(Cl)c(O)c2)c(-c2ccncc2)[nH]1.Cl`, the Inhibition amounted to 92% in the experiment on Plasmodium falciparum [1], 57% in the experiment on Plasmodium falciparum [2] and 58% in the experiment with HepG2.

Regarding `O=C(Nc1ccc(Cl)c(C(F)(F)F)c1)N[C@H]1CCN(CCCCCNC(=O)C2CC2c2ccc(Cl)c(Cl)c2)C1` (stereo partly drawn), the Inhibition in the experiment on Plasmodium falciparum [1] is reported as 94%; with Plasmodium falciparum [2] it was 0%; in the experiment on HepG2 it was 39%.

As to `COc1cc2nc(N3CCC(CNC(=O)c4ccc(OC(F)(F)F)cc4)CC3)nc(N)c2cc1OC.O=C(O)C(F)(F)F`, the Inhibition in the experiment on Plasmodium falciparum [1] came out at 100%; with Plasmodium falciparum [2] it was 98%; in the experiment with HepG2, 16%.

With `COc1ccc2nccc([C@@H](O)CN3CCC(NCc4ccc5cccc(O)c5n4)CC3)c2n1.CS(=O)(=O)O`, the Inhibition with Plasmodium falciparum [1] is listed as 94%; with Plasmodium falciparum [2] it was 13%; in the experiment on HepG2 it was 8%.

Take `O=C(NOCc1ccccc1)c1cc(Cl)ccc1O`: the Inhibition worked out at 83% with Plasmodium falciparum [1], 0% in the experiment with Plasmodium falciparum [2] and 2% with HepG2.

In the case of `Cc1cccc2nc(-c3ccc(-c4ccc(CNCC(C)C)cc4)cc3)[nH]c12.O=C(O)C(F)(F)F`, the figures for the Inhibition in the experiment on Plasmodium falciparum [1], in the experiment on Plasmodium falciparum [2] and in the experiment on HepG2 were 100%, 90% and 14%, respectively.

As to `CCC(CC)NCc1c(O)ccc2c(CNC(CC)CC)c(O)ccc12.Cl`, the Inhibition with Plasmodium falciparum [1] is 100%; in the experiment on Plasmodium falciparum [2], 94%; with HepG2, 4%.

Regarding `COc1c(C2CCN(CCCCNC(=O)c3ccc(C)c(-c4ccc(C(F)(F)F)cc4)c3)CC2)ccc2c1CCCC2`, the Inhibition with Plasmodium falciparum [1] was found to be 86%; with Plasmodium falciparum [2], 79%; in the experiment on HepG2, 76%.

Consider `Cc1cc(OC(C)C(=O)N2CCc3ccccc32)ccc1Cl` (stereo not drawn), for which the figures for the Inhibition with Plasmodium falciparum [1], with Plasmodium falciparum [2] and with HepG2 were 89%, 54% and 20%, respectively.

Regarding `Cc1cc(OCC(=O)Nc2ccc(-c3nc4ccccc4[nH]3)cc2)cc(C)c1Cl`, the Inhibition in the experiment with Plasmodium falciparum [1] was found to be 99%; in the experiment with Plasmodium falciparum [2], 0%; in the experiment with HepG2, 5%.

With `Fc1ccc(C(OCC2CCCN(Cc3cccc4cccnc34)C2)c2ccc(F)cc2)cc1` (stereo not drawn), the Inhibition with Plasmodium falciparum [1] amounted to 98%; with Plasmodium falciparum [2], 97%; with HepG2, 21%.

With `Cl.Oc1ccc(CCNc2nc(NCCCOc3ccccc3-c3ccc(C(F)(F)F)cc3)nc(N3CCNCC3)n2)cc1`, the Inhibition in the experiment on Plasmodium falciparum [1] is 100%; with Plasmodium falciparum [2], 49%; in the experiment on HepG2, 64%.

With `CC(C)CCNCc1ccc(OCc2cccc(C(=O)Nc3ccccc3)c2)c(I)c1.O=C(O)C(F)(F)F`, the values for the Inhibition in the experiment with Plasmodium falciparum [1], in the experiment with Plasmodium falciparum [2] and with HepG2 were 100%, 59% and 25%, respectively.

For the compound `Cc1cccc(C)c1OC(=O)CSc1nnc(-c2ccccc2O)o1`, the values for the Inhibition in the experiment on Plasmodium falciparum [1], in the experiment with Plasmodium falciparum [2] and in the experiment with HepG2 were 97%, 0% and 11%, respectively.

Consider `O=C(NC1CC1)c1ccc(Nc2nccc(-c3c(-c4cccc(NC(=O)c5c(F)cccc5F)c4)nn4ccccc34)n2)cc1`, for which the Inhibition stood at 94% in the experiment on Plasmodium falciparum [1], 96% in the experiment on Plasmodium falciparum [2] and 84% in the experiment with HepG2.

Regarding `CCN(CC)c1ccc(C(c2ccc(N(CC)CC)cc2)c2ccc([N+](=O)[O-])cc2)cc1`, the Inhibition with Plasmodium falciparum [1] turned out to be 82%; in the experiment on Plasmodium falciparum [2], 63%; in the experiment with HepG2, 20%.

`CN(C)S(=O)(=O)c1ccc(Nc2nc(NCCC3C=NC=N3)nc3cc[nH]c(=O)c23)cc1` (stereo not drawn): the Inhibition is reported as 96% with Plasmodium falciparum [1], 63% in the experiment with Plasmodium falciparum [2] and 8% in the experiment with HepG2.

In the case of `Cc1ncc(CN2CCC(C(=O)Nc3ccc(-c4nc5ccccc5o4)cc3)CC2)s1`, the Inhibition is listed as 82% in the experiment on Plasmodium falciparum [1], 92% in the experiment on Plasmodium falciparum [2] and 0% in the experiment on HepG2.

Regarding `c1ccc(CN2CCC(Nc3ccc(-c4c[nH]nc4-c4ccccn4)nc3)CC2)cc1`, the Inhibition is recorded as 97% in the experiment with Plasmodium falciparum [1], 23% in the experiment with Plasmodium falciparum [2] and 1% in the experiment on HepG2.

With `COc1ccccc1C1CCN(C2CCC(NC(=O)c3cc(-c4ccc(Cl)cc4)cs3)CC2)CC1` (stereo not drawn), the Inhibition with Plasmodium falciparum [1] was found to be 100%; in the experiment on Plasmodium falciparum [2], 100%; with HepG2, 61%.

For `Cl.c1ccc(CN2CCN(CCNc3c4ccccc4nc4ccccc34)CC2)cc1`, the figures for the Inhibition in the experiment on Plasmodium falciparum [1], in the experiment with Plasmodium falciparum [2] and in the experiment with HepG2 were 100%, 97% and 44%, respectively.

Consider `CC(CN1CCN(C)CC1)C(=O)Nc1cccc(-c2ccc(-c3nc4ccccc4[nH]3)cc2)c1` (stereo not drawn), for which the results for the Inhibition in the experiment with Plasmodium falciparum [1], in the experiment on Plasmodium falciparum [2] and in the experiment on HepG2 were 95%, 38% and 2%, respectively.

In the case of `COc1cc(Nc2nccc(N3CCC(NC(=O)c4cccc(C#N)c4)C3)n2)cc(OC)c1OC` (stereo not drawn), the Inhibition with Plasmodium falciparum [1] came out at 91%; in the experiment on Plasmodium falciparum [2], 76%; with HepG2, 13%.

As for `Br.CC(C)(C)c1ccc(Cn2c(=N)n(CC(=O)c3ccc(-c4ccccc4)cc3)c3ccccc32)cc1`, the Inhibition with Plasmodium falciparum [1] is given as 98%; in the experiment with Plasmodium falciparum [2], 50%; in the experiment with HepG2 it was 63%.

In the case of `Cc1nc2ccccc2c(O)c1-c1ccc(Cl)cc1`, the values for the Inhibition in the experiment on Plasmodium falciparum [1], with Plasmodium falciparum [2] and in the experiment on HepG2 were 93%, 91% and 0%, respectively.

For `CCn1c(Sc2ccc(C#N)c([N+](=O)[O-])c2)nnc1-c1cc(OC)cc(OC)c1`, the Inhibition with Plasmodium falciparum [1] was 93%; in the experiment with Plasmodium falciparum [2], 82%; in the experiment with HepG2, 7%.

In the case of `O=C(/C=C/c1ccc(Cl)c(Cl)c1)NCCCCN1CCCN(C(=O)Nc2ccc(C(F)(F)F)cc2)CC1`, the values for the Inhibition with Plasmodium falciparum [1], in the experiment with Plasmodium falciparum [2] and with HepG2 were 94%, 0% and 35%, respectively.

Take `COc1ccc(-c2nc3c(N)nc(N)nc3nc2C(C)C)cc1`: the Inhibition with Plasmodium falciparum [1] was found to be 96%; in the experiment with Plasmodium falciparum [2], 0%; in the experiment with HepG2 it was 71%.

In the case of `CCN(CC)CCN(Cc1ccc(-c2ccc(C(F)(F)F)cc2)cc1)C(=O)Cn1c(CCc2cccc(F)c2F)c(C)c(=O)c2ccccc21.O=C(O)C(O)C(O)C(=O)O`, the Inhibition with Plasmodium falciparum [1] was 87%; in the experiment on Plasmodium falciparum [2], 52%; in the experiment with HepG2, 61%.
